Source: PubChem BioAssay
TDP-43 yeast inh = rescues yeast growth from TDP-43 toxicity | TDP-43 expressing yeast growth rescue, BacTiter-Glo, 24 h | Potency, µM (titrated, usually from 46.1 µM), for the others: at the top dose growth rescue (activation), actives largely listed as activators | actives 1.8% (n = 410,000); also: % of control where 0% means no effect; nearly all actives have a fitted effect of over 50% in size
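Luminescence from BacTiter-Glo reports growth of TDP-43-expressing yeast after 24 hr at 30 deg C with compound. Cells were raffinose-pregrown to mid-log, then seeded in galactose medium at OD600=0.02.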
Rango release inh = inhibitors of RanGTP-induced Rango-importin beta complex dissociation. Potency, µM (titrated, usually from 46.1 µM), without a hit: at the highest dose activity change, negative = inhibition. actives 0.071% (n = 340,000). Biochemical FRET Rango-importin beta, RanGTP-induced dissociation; calls by dose curve; also: % of control where 0% means no effect; nearly all actives have a fitted effect of over 45% in size
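Rango FRET biosensor (snurportin-1 IBB flanked by N-terminal EYFP and C-terminal CFP10) at 0.1 uM, with 0.25 uM importin beta in PBS, 1mM DTT, 0.02% Tween-20, 0.1% BSA. 0.6 uM Ran, 2mM GTP and 0.2 uM RCC1 were then added for 45 min at room temperature. Inhibition read as loss of FRET rise.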
S-ASM inh = inhibitors of human secretory acid sphingomyelinase; P17405; placental ASM, HMU-PC fluorogenic substrate, 60 min; Potency, µM (series often up to 57.5 µM), without a hit: top-dose activity change, negative = inhibition, usual class: inhibitors; actives 0.006% (n = 340,000); AID 504937
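qHTS format. ASM enzyme prepared from human placenta hydrolyses the fluorogenic substrate HMU-PC0 (9 uM final) over 60 min at 37 °C after a 10 min compound preincubation.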
Rango complex inh = prevents formation of the Rango-importin beta complex | Potency, µM (highest dose often 92.2 µM), inactives show at the top dose inhibition of complex formation | Q14974 | actives 0.031% (n = 340,000) | Rango CFP/YFP FRET sensor + importin beta, 45 min | AID 540263; calls by dose curve;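 also: 0% = DMSO wells and 100% = buffer wells lacking importin beta; nearly all actives have a fitted effect of over 15% in size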
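FRET biosensor (snurportin 1 IBB flanked by EYFP and cerulean), 50 nM, with compound 5 min, then 0.125 microM importin beta in PBS, 1 mM DTT, 0.02% Tween-20, 0.1% BSA. CFP/YFP ratio read after 45 min at room temperature; pre-read flags interference.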
aSyn rescue = inhibitors of alpha-synuclein toxicity in yeast. Yeast expressing alpha-synuclein, growth rescue, BacTiter-Glo, 24 h. Potency, µM (titrated, usually from 46.1 µM), inactives show at the highest dose growth rescue (activation), hits mostly activators. actives 0.14% (n = 370,000); also: % of control where 0% means no effect; nearly all actives have a fitted effect of over 65% in size
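Galactose-induced alpha-syn yeast (OD600=0.02, raffinose-pregrown) + pinned cpd, 24 hr, 30 deg C; growth by BacTiter-Glo luminescence. Growth restoration scores as activation.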
Abeta yeast res = A-beta toxicity reversal in yeast | yeast expressing A-beta42, growth rescue, OD600, 48 h; response scale: 0% DMSO, 100% iron-clioquinol control | actives 0.063% (n = 410,000) | Potency, µM (highest dose often 46.1 µM), usual class: activators; also: nearly all actives have a fitted effect of over 55% in size
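Yeast growth medium received pinned compounds, then yeast cells expressing toxic A-beta were added; plates incubated at 30 C for 48 hr. Growth read as absorbance at 600 nm, normalized to DMSO and equimolar FeCl3 plus clioquinol controls.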
An asterisk follows results filed as active; i = inactive; ? = inconclusive; · = not tested or not shown; [ ] = dose if it differs, or a comment. An excerpt weighted towards active compounds, which were near 2% of everything screened. Unless noted, calls follow the shape of the dose curve; as a rule, active = well fitted curve in the direction sought with a large enough effect; inconclusive = small, poorly fitted or top-dose-only effect, or another doubt; inactive = no such curve, though single readings can be large; an effect the other way counts as inactive or inconclusive. Potency is read from the fitted curve at half-maximal effect.

SMILES	TDP-43 yeast inh	Rango release inh	S-ASM inh	Rango complex inh	aSyn rescue	Abeta yeast res
CCc1nnc2c(NCc3ccccc3OC)nc3ccccc3n12	-10.6%	·	·	·	·	i
Cc1ccsc1C(=O)Nc1cc(Cl)ccc1-n1cncn1	17.8µM*	6.0%	·	-0.5%	12.7%	i
COc1ccc(N(CCCN2C(=O)c3cccc4cccc(c34)C2=O)C(=O)c2ccncc2)cc1	-6.5%[9.22 µM]	-20.7%	-0.7%	-0.3%	-2.4%	i
S=c1[nH]c2ccccc2n1Cc1ccccc1	?	4.3%	3.7%	0.9%	11.1%	11.2µM*
CCc1ccccc1NC(=O)C(C)n1nc(-c2ccc(C)c(C)c2)ccc1=O (stereo not given)	13.6%	·	·	·	·	i
CC(C)(C)c1ccc(OCCC(=O)OCC(=O)NC(=O)NC2CCCC2)cc1	21.3%	-3.2%	-0.3%	4.1%	9.3%	i
O=C(COC(=O)c1cc([N+](=O)[O-])ccc1N1CCOCC1)c1ccccc1	20µM*	3.8%	-3.8%	3.7%	5.2%	i
